Source: PubChem BioAssay AID1347426 (Functional Genomics Laboratory (NCATS/FGL), 2020)
The whole screen tested about 31,000 sequences, of which about 1,400 (4.5%) were called active. This is one part of a sample in which actives are shown more often than they occur. Values without a mark were called inactive.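 How the source made its calls: active means median seed-adjusted z-score above 1 or below -1; inactive means the rest.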

Assay: Novel Modifiers of Survival Motor Neuron (SMN) Protein: Gene Identification via Genome-wide siRNA Screen;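 further: luminescence tracks full-length SMN protein made from the SMN2 reporter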
Conditions: HEK293T SMN2-luciferase reporter, siRNA knockdown, 72 h; actives lie on both sides
Summary of the method: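 HEK293T cells stably carrying an SMN2 promoter/splicing cassette–luciferase reporter were reverse-transfected with 1 pmol siRNA per well (druggable-genome library, 3 siRNAs per gene) and grown 72 h at 37 °C. Luminescence, normalized to negative-control siRNA and log10-transformed, was scored as MAD.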

Sequence | median seed-adjusted z-score
CAUUUGCGGUUCGGACAAATT against CACNB2 | 0
GGGUUUAACUGGGAACUCUTT against GALNT8 | -0.283
GGAACAGGAUGAAUAUGCATT against HADHB | -0.188
AAAUCACACCAAACACUUATT against STX11 | -0.518
GGUUGAAGCUUAUUGCAGATT against HARS2 | 0
CCUUCUGUAGGAUGCAUUUTT against LY6G5B | -1.29 (active)
ACAAGAUGUAUCACCUAUATT against ZNF226 | 0.437
GGAUAUGGUUAAUAGGAGATT against SMC6 | 0.227
CAAUGUUUGUCUGGUCAUATT against ZDHHC2 | 0.133
CAUUCACGAUCUUCCCGUATT against MYO16 | -0.072
GAUCCAAUGUAAACGUGGATT against GRLF1 | 0.0307
GCUUAUAUGUUACCAUGGATT against COG4 | -0.508
GGUUGCCCAUCUUACUCUATT against ZNF470 | -1.26 (active)
UGCCCGUCAUUGUCUCCAATT against KCNA7 | 0.394
AGAUCCUGUGGAUUAGAAATT against NEU4 | -0.152
CCACCGAUUUGAUCCCAAATT against NAPSA | -0.336
CCUGGAGAGUUACUUUGAATT against CCL23 | -0.285
GAACUUCAUAGUACAGCGATT against CTNNAL1 | 0.229
GUAGAUAUGUGGAAACGGATT against FAM48A | -0.506
CCAUCAUGCUUGAUCGGGATT against SLC4A4 | 0.43
GAAUUACUCUGCCUCUAAATT against TAF7 | -0.593
GAGUAGUUUAGAUAAGUUATT against SPAG9 | 0.0795

Sequence | median seed-adjusted z-score
UUGAUAAGGUUAAACCACATT against CSTA | -0.351
CUUAAUUCUUGGUCUAUGATT against SP6 | -0.176
GAUUCUUCCCGGCAUCAUATT against GUCY1A3 | 0.187
GGCCUAGUGUAAUCUCCCATT against ZNF774 | -0.0834
GGCACAAUUUCAACUCCAUTT against GPR35 | -1.46 (active)
AAUCACAACUCCUAAAAGATT against POLR2J3 | -5.42 (active)
GGAUGAGAACAUUAAAACATT against COQ3 | 0.426
CAACGGCUCUUAGACCACATT against SPRY4 | -1.23 (active)
CUUUCACACUCGACACUGATT against HOXA2 | 0.335
CGCAUUCUCCAGUCGCACATT against KRT81 | -0.0955
GCCGCUUUCGGAAUAAGAUTT against DGKZ | 0
GAUGCAAACUAGUCCUGAATT against MLC1 | -0.284
GCACCGAACCCGUCUAUCATT against POU3F4 | -0.314
GCAGCUCCGAAUUCAGGAATT against TFE3 | -0.0442
GUUUACCUCUGGAUACACUTT against SNRPD1 | -2.97 (active)
UCAUAAACUUGGAUAAGCATT against NRIP3 | -0.699
GGAUUUUACAGGAUAUCUUTT against SPPL2A | -0.358
GCUUUAGAAUACAUACCAATT against IFIT2 | -0.0205
CAGCGUAUUUGAGAAUUUATT against ATRX | -0.158
CUCCUGCCUUGAGCCCUUATT against GFRA4 | -1.59 (active)
CCAACCUAAUUAUGGAGGATT against PCDHGB4 | 0.176
UGUUCAGCAUAGUUGUUUUTT against SLC12A9 | -0.0853

Sequence | median seed-adjusted z-score
GGAGGAAUCUCGAAUGCGATT against CNOT1 | 1.2 (active)
GGUAUGAGGUUGACUCAUUTT against IFNAR1 | 0.0327
CCCUCACCGUGCAUGAGAATT against ZNF74 | 1.17 (active)
CAAGGGUUUUCUUACAAUATT against GNA13 | 0
CCACGGCACAUGGAACUAATT against SLC7A14 | 0.132
UGAAGACCCAGAGAUGUAATT against PTN | -0.174
GGAAGACAAUUGCUAAGGUTT against TRO | 2.04 (active)
GCUCAAGGCAUUCUACAAATT against SLC25A1 | 0.252
AUACAGAUCUAAUAGAGUUTT against NAT1 | -0.0665
AGAGCUAGAUGGAAGAACATT against SFRS3 | 2.74 (active)
CACCUGUUCUAUCACAGUATT against NOP2 | 1.15 (active)
ACAUGAAGGUGAAUCCUGUTT against COX4I2 | -0.0202
CUAUAAUUCCAGAGCAUAATT against KLF5 | -0.338
GAAGCAAUCUGGGAAGAGATT against MOCS3 | -0.496
CCCACCAAAUUGCACAAUATT against KLF13 | -0.501
CAUCUUUCCUAAAGAGUUUTT against POLR2D | -3.79 (active)
UGUUAAGCUUCAUCAGUAUTT against MRGPRX1 | -0.188
GGACAUGAACCAUACGAAUTT against PRPF8 | -1.54 (active)
AGAAGUCUGUUGCUAUGCATT against GNB5 | -0.535
GGACUCCCAUCAGUUCCUATT against MFSD4 | -1.89 (active)
GAUGCAUGUUUGUAAAAAUTT against KCNJ6 | -1.6 (active)
CGAGUGGACCUACGAGGAATT against ARID3C | -1.32 (active)

Sequence | median seed-adjusted z-score
CAGGCUCACUCGCAAAGAATT against USP31 | -0.755
GCAGUUACCCGCAUACCAATT against CALCR | -0.404
GCUCCUGUAUGAAUGCAAUTT against FBP2 | 0
GGAUGUAAGUUGUCCAAUATT against SUZ12 | -1.65 (active)
GGAAGAACCAGAGUGUGAATT against C1RL | -0.148
GAAAGAUGUUGGGAAUAAATT against ST6GAL2 | 0.054
AGAUCAACCUGCUUCCCGATT against PDK2 | -0.481
GGACUGAUCAUGAACCUCUTT against CPEB3 | 0.086
GCAGUUCCAUGGUACACCATT against ASAH1 | 0.421
AGGACGGUGCAGUACAGAATT against ZBTB46 | 0.0546
GGAGUGUGCUGAAGACCUATT against GFER | 0.402
AACUGGACCUUAAAAAGAATT against POU4F3 | 0
CCCUUAAACUCGAACCCAATT against HLX | 0.379
CGGAAGCAGUUCCAACUUUTT against AKAP8 | -0.252
GCCUAGGAGCGAGGACUUATT against DNAJC30 | 0.329
CCAUCGUUCUGGGAAUUCUTT against CD6 | -0.33
CCAUCAGUACAUAUCCGAATT against ABCA8 | -0.666
GGAUCUGCACAGUCUUCUATT against PSKH2 | 0.0439
CAACGAAAAUCUAAAUGCATT against HMMR | 0.389
GAACCUCAAGAAUCGAACATT against REV1 | -0.294
CUCCCUCACCAAAACAAAATT against DUSP26 | 0.204
CGAAAGGAGUCUUCACCAATT against PRDX6 | -0.0302

Sequence | median seed-adjusted z-score
GACUACCAGUUGAUCAUGUTT against TTBK1 | 0.00054
UCACUAUCAGUACCCAUUATT against CHRNB1 | 0.16
CUGUUUACAUGACCUAUUUTT against MAFG | 0
GGCCCGAGCUGAUUGACUATT against ACTN1 | 0
GGCUCUCUGUCAACUAUGATT against MGC21874 | -0.354
GGUUGAAGCUUACUCCGGATT against DHX9 | -0.687
CGCUACCUGUCCCUGUAUATT against GPR6 | 0
GCGACUCCUAGAGAACAAATT against LSG1 | 1.31 (active)
CAGCGUGCAUUUUCACUAATT against AKAP11 | -0.0405
GCAGCUUAGGAACAGCAGATT against THOC4 | -1.54 (active)
CGACCUACCGAGAAGAAAATT against GJB3 | -0.198
UCAUCUACCUGAUGCGUAUTT against TAF6 | -1.36 (active)
CAUCCCAGAUCAAACUGUATT against TFAP2A | -0.384
CAAGAGGGUUUUUACCAUATT against SEC11C | 0.508
CAGUUCCAGAUGAACCAUATT against DHDDS | 0.0122
CGUAUACUAUUAUCACGUUTT against ATP6V0A1 | 0.103
GCACCUCACCCAUCAAUGATT against RERE | 0.129
CAGUCUACAGCUUCAACAATT against ZNF207 | -3.1 (active)
GGGCAGUUCUUGCAACCAUTT against ALDH1A2 | 0.564
AAACAGACAGAGAUAAGUATT against UBE2D3 | 1.62 (active)
